Bioassay records from PubChem BioAssay.
This is a sample that favours compounds with a hit; in the whole collection about 1% have one here.
ugtP null kill: growth inhibition of S. aureus ugtP deletion strain; growth inhibition, % (test concentration not listed); S. aureus RN4220 ugtP deletion, OD600 growth, 16 h; hit rate 0.54% among 330,000; AID 1259309; in the data active = growth inhibition above about 68%
PriA SSB inh: inhibitors of Klebsiella pneumoniae PriA binding to SSB C-terminal tail | inhibition, % at 33 µM | AlphaScreen SSBct-PriA binding, biotinylated peptide | AID 1272365 | hit rate 0.6% among 430,000; in the data active = inhibition mostly above about 37%, no sharp cut-off; inactive = mostly below about 20%
Sa RN4220 lethal: kills Staphylococcus aureus RN4220; inhibition, % (test concentration not listed); hit rate 0.33% among 330,000; S. aureus RN4220 growth, OD600, 16 h; in the data active = inhibition above about 85%
Mtb hypoxia inh: Mtb hypoxia fluorescent reporter inhibition. M. tuberculosis hypoxia-regulated fluorescent reporter, fluorescence. fluorescence inhibition, % (test concentration not listed). hit rate 0.1% among 300,000; in the data active = fluorescence inhibition mostly above about 23%, no sharp cut-off; inactive = mostly below about 17%
Mtb bLac sens: beta-lactam sensitization of Mtb H37Rv; M. tuberculosis H37Rv growth with meropenem, percent inhibition; hit rate 0.27% among 330,000; inhibition, % at 25 µM; call rule not given here;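 also: growth measured after seven days incubation then overnight dye step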
Each line names hits and unclear results; the compound was inactive in the other large screens; ! = repeats disagree.

CCNC(=S)NN=C1C(=O)c2cccc3cccc1c23	none (no result: ugtP null kill, Sa RN4220 lethal, Mtb hypoxia inh, Mtb bLac sens)
O=C(CCN1C(=O)C2C3C=CC(C4CC34)C2C1=O)Oc1cccc2cccnc12 (stereo not given)	ugtP null kill 98.1, Sa RN4220 lethal 100.2
CC(C)=CCc1c(O)cc(O)c2c(=O)c3c(CC=C(C)C)c(O)ccc3oc12	ugtP null kill 100.5, Sa RN4220 lethal 100.4 (no result: Mtb hypoxia inh)
CCCOc1ccc(C2C(C(=O)c3cc4ccccc4o3)=C(O)C(=O)N2c2cc(C)on2)cc1OC (stereo not given)	ugtP null kill 100.2, Sa RN4220 lethal 99.2
COc1ccccc1-n1c(/C=C/c2ccc(O)cc2)nc2ccccc2c1=O	none
FC(F)(F)c1nc(SCc2ccc(Cl)cc2Cl)n[nH]1	ugtP null kill 82.8
CC(CCC(=O)O)=NNc1ccc([N+](=O)[O-])cc1[N+](=O)[O-]	none (no result: Mtb bLac sens)
OC(COc1ccc(C23CC4CC(CC(C4)C2)C3)cc1)C[N+]1(Cc2ccccc2)CCOCC1 (stereo not given)	PriA SSB inh 45.0 (no result: ugtP null kill, Sa RN4220 lethal, Mtb hypoxia inh, Mtb bLac sens)
COc1ccc(C=C2SC(=S)NC2=O)cc1	none (no result: ugtP null kill, Sa RN4220 lethal, Mtb hypoxia inh, Mtb bLac sens)
Cc1nn(C2CCS(=O)(=O)C2)c(C)c1CC(=O)Nc1cccc(-c2nc3ccccc3o2)c1 (stereo not given)	none (no result: ugtP null kill, Sa RN4220 lethal, Mtb hypoxia inh, Mtb bLac sens)
O=C(NCc1cc(-c2ccc3c(c2)OCCO3)on1)c1ccc(S(=O)(=O)N2CCOCC2)cc1	none (no result: ugtP null kill, Sa RN4220 lethal, Mtb hypoxia inh, Mtb bLac sens)
O=C(O)c1cccc(-n2c(/C=C/c3ccccc3)nc3ccccc3c2=O)c1	ugtP null kill 99.6, Sa RN4220 lethal 97.3
Oc1cccc(-c2nc3ccc4ccccc4c3c3c2CCC3)c1	ugtP null kill 99.7
CC1(C)C(=S)N(Cc2ccccc2)c2ccccc21	ugtP null kill 86.0
Cc1n[nH]c(C)c1CCC(=O)N1CCC(Oc2cncc(N(C)C)n2)C1 (stereo not given)	none (no result: ugtP null kill, Sa RN4220 lethal, Mtb hypoxia inh, Mtb bLac sens)
CC(C)(C)c1ccc(OCC(=O)NNC(=S)NC(=O)c2ccco2)c(Br)c1	ugtP null kill 97.6, Sa RN4220 lethal 98.8
C[C@@H](C(=O)NCc1ccc(F)cc1F)n1nnc2ccccc2c1=O	none (no result: ugtP null kill, Sa RN4220 lethal, Mtb hypoxia inh, Mtb bLac sens)
Cc1ccc(-c2cc(=O)n(CC(N)=O)cn2)cc1	none (no result: ugtP null kill, Sa RN4220 lethal, Mtb hypoxia inh, Mtb bLac sens)
Cc1[nH][nH]c(=O)c1C(c1c(C)[nH][nH]c1=O)c1cn(Cc2cccc3ccccc23)c2ccccc12	ugtP null kill 94.4 (no result: Mtb hypoxia inh)
CCCCN1C(=O)Cc2c1nc(N)c1c(N)nc(N(CCC)CCC)c(C#N)c21	PriA SSB inh 38.9
CC(=O)Nc1ccc2c(c1)OCCOCCOc1cc(NC(C)=O)ccc1OCCO2	none
N#C/C(=C/c1ccc(F)cc1)C(N)=S	none
CC(=O)N1CCC(C(=O)NC2CCC(Oc3ncc(F)cn3)CC2)CC1 (stereo not given)	none (no result: ugtP null kill, Sa RN4220 lethal, Mtb hypoxia inh, Mtb bLac sens)
OCCN1CCN(CCCN2c3ccccc3Sc3ccc(C(F)(F)F)cc32)CC1	none
COc1ccc2nc(C)cc(N/N=C/c3ccc(F)cc3)c2c1	none (no result: ugtP null kill, PriA SSB inh, Sa RN4220 lethal, Mtb hypoxia inh)
CCc1ccc(/C=C(/C#N)C(N)=S)cc1	PriA SSB inh 38.0!
COc1cc(C(=O)NN=Cc2ccc3c(c2)c2ccccc2n3C)ccc1O	ugtP null kill 85.8, Sa RN4220 lethal 90.7 (no result: Mtb bLac sens)
Cc1cc(N2C(=O)C(O)=C(C(=O)c3ccco3)C2c2cccc(Cl)c2)no1 (stereo not given)	ugtP null kill 92.2, Sa RN4220 lethal 96.4
O=C(/C=C/c1ccc2c(c1)OCO2)Nc1nnc(Cc2ccccc2)o1	none (no result: ugtP null kill, Sa RN4220 lethal, Mtb hypoxia inh, Mtb bLac sens)
COc1cc(Cl)c(C)cc1NC(=O)Cn1ncc2c(c1=O)N(C)C(=O)CS2	none (no result: ugtP null kill, Sa RN4220 lethal, Mtb hypoxia inh, Mtb bLac sens)
Cc1[nH][nH]c(=O)c1C(c1c(C)[nH][nH]c1=O)c1cn(C)c2ccccc12	none (no result: Mtb bLac sens)
O=C(C1=C[C@H](c2ccc(Br)cc2)C[C@H](OCCCCO)O1)N1CCN(Cc2ccccc2)CC1	PriA SSB inh 41.8 (no result: ugtP null kill, Sa RN4220 lethal, Mtb hypoxia inh)
Cc1nn(C)c(C)c1S(=O)(=O)N1CCC(S(=O)(=O)c2nncn2C)CC1	none (no result: ugtP null kill, Sa RN4220 lethal, Mtb hypoxia inh, Mtb bLac sens)
CCC1=NNc2cccc3c(OC)ccc1c23	Mtb hypoxia inh 60.1 (no result: PriA SSB inh)
O=C(NCC1CCCN(c2nccs2)C1)c1cc2cc(F)ccc2s1 (stereo not given)	none (no result: ugtP null kill, Sa RN4220 lethal, Mtb hypoxia inh, Mtb bLac sens)
O=C(NCC(c1ccsc1)N1CCCCCC1)C(=O)Nc1ccc2c(c1)OCO2 (stereo not given)	none (no result: ugtP null kill, Sa RN4220 lethal, Mtb hypoxia inh, Mtb bLac sens)
CC(=O)N1CCN(Cc2nc(-c3ccc(F)cc3)cs2)CC1	none (no result: ugtP null kill, Sa RN4220 lethal, Mtb hypoxia inh, Mtb bLac sens)
N=C(N)Sc1cn(Cc2cccc(F)c2)c2ccccc12	PriA SSB inh 45.0 (no result: ugtP null kill, Sa RN4220 lethal, Mtb hypoxia inh, Mtb bLac sens)
O=C1NC(=S)SC1=Cc1ccc(Cl)cc1	ugtP null kill 98.8, Sa RN4220 lethal 95.1 (no result: Mtb bLac sens)
COc1ccc(/C=C/C(=O)NC(=S)Nc2ccccn2)cc1	PriA SSB inh 38.4
CN(C)CCCn1cnc2c(c1=N)C(c1ccccc1)c1ccc3ccccc3c1O2 (stereo not given)	PriA SSB inh 51.0 (not shown: Mtb hypoxia inh)
CCn1cc(Cl)c(C(=O)Nc2ccccc2C(N)=O)n1	PriA SSB inh 44.9
CCn1cc(Br)c(C(=O)Nc2ccccc2C(=O)OC)n1	none
Cc1ccc(Oc2ccc(Cl)cc2N)cc1	none
CCOC(=O)c1sc(NC(=O)CSc2nnc3sc4ccccc4n23)c(C(=O)OCC)c1C	none (no result: ugtP null kill, Sa RN4220 lethal, Mtb hypoxia inh, Mtb bLac sens)
Cc1ccccc1OCC(=O)NCCN1CCN(c2ccc(Cl)cc2)CC1	none (no result: ugtP null kill, Sa RN4220 lethal, Mtb hypoxia inh, Mtb bLac sens)
CC(C)c1ccc(OCC(=O)NNC(=S)NC(=O)c2ccco2)c(Br)c1	none
C=CCOc1cccc(C2C(C(=O)c3cc4ccccc4o3)=C(O)C(=O)N2c2cc(C)on2)c1 (stereo not given)	ugtP null kill 100.4, Sa RN4220 lethal 99.8
